About 83,000 compounds went through this panel and 20% of them were active in at least one assay; those are over-represented in the sample as a whole.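 For each line, cells grew in 96-well plates with the test compound present at a single concentration for 48 hours.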 Values without a mark were called inactive. The source made the active and inactive calls. Rule for the calls: active = growth percent below 10; inactive = the rest.
Experiments:
Test in all cases: NCI-60 one-dose screen, 48 h (100 = growth as untreated, 0 = no growth, -100 = all killed)
Conditions in all cases: 10 µM unless noted
HCT-15 colon = tested on: HCT-15 colon
HT29 colon = tested on: HT29 colon
SNB-75 CNS = tested on: SNB-75 CNS
SNB-19 CNS = tested on: SNB-19 CNS
U251 CNS = tested on: U251 CNS
PC-3 prostate = tested on: PC-3 prostate
SK-MEL-5 melanoma = tested on: SK-MEL-5 melanoma
UACC-62 melanoma = tested on: UACC-62 melanoma
SK-MEL-28 melanoma = tested on: SK-MEL-28 melanoma
SK-MEL-2 melanoma = tested on: SK-MEL-2 melanoma
EKVX NSCLC = tested on: EKVX NSCLC
SN12C renal = tested on: SN12C renal
TK-10 renal = tested on: TK-10 renal
ACHN renal = tested on: ACHN renal
CAKI-1 renal = tested on: CAKI-1 renal
A498 renal = tested on: A498 renal
MOLT-4 leukemia = tested on: MOLT-4 leukemia
CCRF-CEM leukemia = tested on: CCRF-CEM leukemia
LOX IMVI melanoma = tested on: LOX IMVI melanoma
UO-31 renal = tested on: UO-31 renal

Row | Compound | growth (HCT-15 colon) | growth (HT29 colon) | growth (SNB-75 CNS) | growth (SNB-19 CNS) | growth (U251 CNS) | growth (PC-3 prostate) | growth (SK-MEL-5 melanoma) | growth (UACC-62 melanoma) | growth (SK-MEL-28 melanoma) | growth (SK-MEL-2 melanoma) | growth (EKVX NSCLC) | growth (SN12C renal) | growth (TK-10 renal) | growth (ACHN renal) | growth (CAKI-1 renal) | growth (A498 renal) | growth (MOLT-4 leukemia) | growth (CCRF-CEM leukemia) | growth (LOX IMVI melanoma) | growth (UO-31 renal)
1 | CCOC(=O)CCN(c1c(Cl)ssc1=O)C(C)C | 113% | 102% | 97.8% | 109% | 101% | 101% | 97.7% | 97.8% | 93.4% | 96.4% | 107% | 114% | 129% | 118% | 124% | 106% | -14.5% (active) |  |  | 
2 | CCOc1cc(/C=C/C(=O)CC(=O)/C=C/c2ccc(OC(=O)CNc3nc4ccc(OC)cc4s3)c(OCC)c2)ccc1OC(=O)CNc1nc2ccc(OC)cc2s1 | 43.4% | -50.8% (active) | 34.1% | 49% | 15.7% | 35.3% | 30.1% | 55.8% | 39.5% | 59.1% | 41.7% | 59% | 60.5% | 69.4% | 75.9% | 91.6% | 4.13% (active) | 4.63% (active) |  | 
3 | CCOC(=O)CCC(=O)O[C@H]1[C@H](O[C@@H]2[C@@H](C)[C@H](O[C@H]3C[C@@](C)(OC)[C@@H](O)[C@H](C)O3)[C@@H](C)C(=O)O[C@H](CC)[C@@](C)(O)[C@H](O)[C@@H](C)C(=O)[C@H](C)C[C@@]2(C)O)O[C@H](C)C[C@@H]1N(C)C | 98.1% | 102% | 91.5% | 112% | 101% | 92.6% | 104% | 102% |  | 121% | 100% | 101% |  | 96.4% | 93.2% | 120% | 94.2% | 91.4% | 102% | 67.7%
4 | O=c1sc2ncnc3ncn1c32 | 78% | 56.2% | 46.1% | 97.4% | 87.4% | 75.8% | 89.3% | 56.8% |  | 81.9% |  | 85% | 26.9% | 80.3% | 43.1% | 101% | 35.9% | 54.8% | 12.7% | 52.6%
5 | COc1ccc(NC(=O)c2ccc(-c3ccccc3)cc2)c(C(N)=O)c1 | 97.1% | 99.9% | 112% | 94.2% | 98.4% | 93.1% | 101% | 91.5% |  | 99.6% |  | 96.6% | 118% | 102% | 103% | 97% | 84.6% | 90% | 96.6% | 79.6%
6 | CCOC(=O)CNC(=O)C1(NC(=O)CNC(=O)OCc2ccccc2)CCCC1 | 102% | 105% | 83.9% | 102% | 106% | 98.7% | 112% | 97% |  | 107% | 99.4% | 93.8% | 102% | 103% | 95.2% | 102% | 106% | 102% | 95.4% | 98.6%
7 | CC1C(=O)NC2=Nc3ccccc3C(=O)NN21 (configuration not stated) | 108% | 103% | 86.7% | 107% | 101% | 92.4% | 94.5% | 92.2% |  | 96% | 88.3% | 99.7% |  | 93.8% | 94.5% | 116% | 94.3% | 97.3% | 95.4% | 64%
8 | COc1cnc2c(c1)C(=O)c1c-2n(CCCN2CCOCC2)c(=O)c2cc(F)ccc12 | 8.29% (active) | -27.5% (active) | -19.1% (active) | 14.5% | -27.7% (active) | 12.1% | -95.1% (active) | -52% (active) |  | 21.4% | 17.7% | 12.4% |  | -66.9% (active) |  | -24% (active) | -18.5% (active) | 1.77% (active) | -50.3% (active) | -47.2% (active)
9 | Fc1ccccc1C1c2ccccc2-c2nccn21 (configuration not stated) | 99.2% | 100% | 98.2% | 100% | 98.8% | 87.3% | 97% | 89% |  | 99.5% | 96.1% | 97.1% | 97.4% | 112% | 66.5% | 90.9% | 87.4% | 96.9% | 98.1% | 93.7%
10 | C/C(=C\CCc1ccoc1)CC/C=C(\C)CCCN1CCSCC1 | 43.3% | 45.8% | 93.4% | 87.8% | 76.7% | 84.3% | 37.8% | 75.3% | 88.7% | 85.5% |  | 76.7% | 84.9% | 83.8% | 80.7% | 38.2% |  | 62.9% |  | 62.4%
11 | O=C(Nc1ccccc1)P(=O)(O)c1ccccc1 | 99.5% | 114% | 78.8% | 103% | 94.6% | 95.5% | 102% | 94.1% |  | 118% | 113% | 92.1% | 107% | 93.9% | 117% |  | 95% | 120% | 96% | 76.9%
12 | COc1cc(-c2nc3sc4c(c3c(=O)[nH]2)CCCCCC4)cc(OC)c1OC | 24.8% | 10.5% | -0.669% (active) | 21.2% | 25.8% | 38% | 8.73% (active) | 19.1% | 51.6% | 16.4% |  | 22.1% | 47.6% | 44.5% | 19.9% | -12.3% (active) |  | 14.3% |  | 27.8%
13 | C[N+]1(C)C2CC[C@@H]1CC(OC(=O)C(O)c1ccccc1)C2 (some centres not stated) | 105% | 103% | 99% | 110% | 98.5% | 99.5% | 102% | 102% | 113% | 150% | 99.4% | 87.3% |  | 106% | 84.1% | 109% | 126% |  |  | 85.3%
14 | COc1ccc2nc(N/N=C(\C)c3ccccn3)cc(C)c2c1 | -48.5% (active) | -45.5% (active) | -7.43% (active) | 23.9% | -85.5% (active) | 12.9% | -86.2% (active) | -44.2% (active) | 20% | -22.8% (active) | -84.4% (active) | 11.8% | 18.4% | -13.8% (active) | -3.71% (active) | -64.5% (active) | -49.9% (active) | -37.4% (active) |  | -31% (active)
15 | COc1cnc2c(c1)C(=O)c1c-2n(CCCN2CCC(O)CC2)c(=O)c2cc(F)ccc12 | 7.5% (active) | -20.6% (active) | -16.9% (active) | 14% | -28.4% (active) | 3.1% (active) | -98.9% (active) | -40.8% (active) |  | 3.49% (active) | 2.5% (active) | 9.71% (active) |  | -58% (active) |  | -87.9% (active) | -19.2% (active) | -2.05% (active) | -70.3% (active) | -89.4% (active)
